In PubChem BioAssay AID2642 (Johns Hopkins Ion Channel Center, 2010):
Out of some 310,000 compounds screened, about 3,900 (1.3%) were called active.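 Rule for the calls: active = compounds whose thallium flux B-score, printed positive for inhibition, exceeds three library SD while starting fluorescence stays within three; inactive = the rest.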 The entries come from a sample that favours actives as a whole.

Target: Potassium voltage-gated channel subfamily KQT member 1 (Homo sapiens) (UniProt P51787)
Assay: KCNQ1 potassium current blockers – cell-based, thallium flux, high-throughput, primary screen (AID 2642);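 note: channel opened by potassium depolarization with thallium stimulus after 20 min compound exposure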
Details: CHO-K1 KCNQ1, FluxOR thallium flux fluorescence, at 10 µM; stronger effect = higher value

Sequence of Potassium voltage-gated channel subfamily KQT member 1 (Homo sapiens) (P51787 whole entry, looked up): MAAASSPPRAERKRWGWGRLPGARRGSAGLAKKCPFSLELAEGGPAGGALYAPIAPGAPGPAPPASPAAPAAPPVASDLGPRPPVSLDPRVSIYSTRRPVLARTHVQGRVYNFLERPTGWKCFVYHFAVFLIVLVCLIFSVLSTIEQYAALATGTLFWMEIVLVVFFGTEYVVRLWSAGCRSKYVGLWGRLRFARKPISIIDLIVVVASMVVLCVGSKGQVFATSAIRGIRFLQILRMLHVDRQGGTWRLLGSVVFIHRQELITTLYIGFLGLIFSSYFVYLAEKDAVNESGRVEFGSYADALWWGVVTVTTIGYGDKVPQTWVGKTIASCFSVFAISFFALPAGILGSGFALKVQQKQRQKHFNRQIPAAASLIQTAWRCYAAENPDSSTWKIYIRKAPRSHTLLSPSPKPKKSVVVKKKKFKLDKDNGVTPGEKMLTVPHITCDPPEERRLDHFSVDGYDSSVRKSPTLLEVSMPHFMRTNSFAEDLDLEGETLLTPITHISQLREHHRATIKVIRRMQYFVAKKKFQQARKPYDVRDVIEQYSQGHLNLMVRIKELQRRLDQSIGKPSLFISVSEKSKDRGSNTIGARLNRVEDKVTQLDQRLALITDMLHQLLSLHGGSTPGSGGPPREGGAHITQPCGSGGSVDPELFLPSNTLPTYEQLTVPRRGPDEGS

Row | Structure (SMILES) | B-score
1 | CCOC(=O)c1cccc(NC(=O)C2CCCN(S(=O)(=O)c3cnc[nH]3)C2)c1 (stereo not given) | inactive
2 | O=S(=O)(NCc1ccc(Cl)cc1Cl)c1cccs1 | inactive
3 | C/C(N)=C(/C#N)C(=O)COC(=O)C1CCN(C(=O)c2ccc(Cl)cc2)CC1 | inactive
4 | C=CCc1c(C)nc2cc(-c3ccccc3)[nH]n2c1=O | inactive
5 | Cc1cccc(N2CCN(C(=O)c3cccc(N4C(=O)C5C6C=CC(C6)C5C4=O)c3)CC2)c1C (stereo not given) | inactive
6 | CC(C(=O)NC1CCCC1)N(c1ccc(Oc2ccccc2)cc1)S(C)(=O)=O (stereo not given) | inactive
7 | S=C(Nc1cccc(Cl)c1)Nc1ccc2c(c1)OCCO2 | 8 (active)
8 | COc1cc(C(=O)Nc2oc(-c3ccccc3)c(-c3ccccc3)c2C#N)cc(OC)c1OC | inactive
9 | O=C1C2C3C=CC(C4CC34)C2C(=O)N1c1nccs1 (stereo not given) | inactive
10 | COc1ccc(/C=C2\CCCC3C2=NN(C(=O)c2scnc2C)C3c2ccc(OC)cc2)cc1 (stereo not given) | 8 (active)
11 | CCn1c(C)c(C)c2cc(C(=O)N3CCN(c4cccc(C)c4C)CC3)ccc21 | 10 (active)
12 | COc1ccc(NC(C)=O)cc1NC(=O)CN1CCN(C2c3ccccc3-c3ccccc32)CC1 | inactive
13 | Cc1cc(-c2csc(N)n2)c(C)n1Cc1ccccc1 | inactive
14 | O=C(Cc1cccc2ccccc12)NNC(=O)Nc1ccc(Cl)cc1 | 6 (active)
15 | O=C(CN1CCCCCC1)NCCN1C(=O)S/C(=C\c2ccccc2Cl)C1=O | inactive
16 | O=c1c2c(nc3cc(-c4cccc(Cl)c4)[nH]n13)CCCC2 | inactive
17 | C/C(N)=C(/C#N)C(=O)COC(=O)c1cc(-c2ccc(C)cc2)nc2ccccc12 | inactive
18 | CCc1cc(C(N)=O)c(NC(=O)c2ccc(OC)cc2)s1 | inactive
19 | O=C(O)Cc1ccc(NC(=O)Nc2cccc3ccccc23)cc1 | inactive
20 | CCc1ccc(NC(=O)NC(C)c2ccc3c(c2)OCO3)cc1 (stereo not given) | inactive
21 | O=c1cc(O)nc(SCc2ccccc2Cl)[nH]1 | inactive
22 | Cc1cc(C)cc(NC(=O)CCN2C(=O)c3ccccc3C2=O)c1 | inactive
23 | CC(c1nnc(SCC(=O)Nc2sccc2C#N)n1-c1ccc(Cl)cc1)N(C)C (stereo not given) | inactive
24 | O=C(NCCN1CCOCC1)/C(=C/c1ccc(F)cc1)NC(=O)c1ccccc1 | inactive
25 | O=C(Nc1cccc(S(=O)(=O)Nc2ccc(Cl)cc2)c1)c1ccc2c(c1)OCCO2 | inactive
26 | COc1ccc(CCNC(=O)CCNS(=O)(=O)c2cc(Br)cnc2N)cc1OC | inactive
27 | CCCc1ccc(C(=O)[C@@H]2[C@@H](C(C)=O)N3c4ccc(F)cc4C=C[C@@H]3[C@@]23C(=O)Nc2ccccc23)cc1 | inactive

Row | Structure (SMILES) | B-score
28 | COc1ccc(NC(=O)c2sc3nc(C)nc(N4CCN(c5ccccn5)CC4)c3c2C)c(OC)c1 | inactive
29 | OCCN1CCN(c2nnc(-c3ccccc3)c3ccccc23)CC1 | inactive
30 | NC(=O)c1ncc(C(F)(F)F)cc1Oc1ccc(F)cc1 | inactive
31 | COc1cc(OC)c(S(=O)(=O)Nc2ccccc2C(=O)O)cc1S(=O)(=O)Nc1ccccc1C(=O)O | inactive
32 | O=C(COC(=O)/C(=C/c1cccs1)c1cccs1)NCc1ccccc1Cl | 7 (active)
33 | COc1ccc(CCNc2cc(N3CCN(C(=O)c4ccccc4OC)CC3)ccc2[N+](=O)[O-])cc1OC | inactive
34 | Cc1ccc2nc(Nc3ccccc3)cc(C)c2c1 | inactive
35 | Cc1cccc(NC(=O)c2sc(-c3ccccc3)nc2-c2ccc([N+](=O)[O-])cc2)c1 | 6 (active)
36 | CCC(=O)c1ccc(OCC(O)Cn2nc(C)c(C(C)=O)c2C)cc1 (stereo not given) | inactive
37 | COc1ccc(CNC(=O)/C(C#N)=C/c2cccc(OC)c2OC)cc1 | inactive
38 | Cc1cc(C)cc(NC(=S)NCc2ccc(F)cc2)c1 | inactive
39 | CSc1ccccc1C(=O)NCc1ccccc1 | inactive
40 | CC(=O)c1c(C)n(-c2ccc(C)cc2)c2ccc(O)cc12 | inactive
41 | Cc1ccccc1NC(=O)CSc1ccc2nnc(-c3ccccn3)n2n1 | inactive
42 | N#C/C(=C\c1ccc(N2CCOCC2)o1)C(=O)N1CCOCC1 | 7 (active)
43 | COCCn1c(SCC(=O)Nc2cc(OC)ccc2OC)nc2c(c1=O)SC(C)C2 (stereo not given) | inactive
44 | COc1ccc(C2C=C(c3ccc(Br)cc3)Nc3nc(NS(C)(=O)=O)nn32)cc1 (stereo not given) | inactive
45 | COc1ccc(C(=O)Nc2sc(C)c(C)c2CN2CCOCC2)cc1 | inactive
46 | CCNC(=O)c1ccc(OCC(=O)Nc2ccc(F)cc2)c(OC)c1 | 6 (active)
47 | O=C(CNCCC1=CCCCC1)Nc1ccccc1N1CCCCCC1 | 12 (active)
48 | Cc1ccccc1NS(=O)(=O)CCCCC(Cl)(Cl)Cl | inactive
49 | CN1CCN(CC(=O)Nc2cccc([N+](=O)[O-])c2)CC1 | inactive
50 | COc1cccc(NC(=O)CN(C)C(C)C(=O)Nc2ccc(C#N)cc2)c1 (stereo not given) | inactive
51 | Cc1ccc(S(=O)(=O)N2CCN(C)CC2)cc1 | inactive
52 | c1ccc(C2=Nc3cccc4cccc(c34)N2)cc1 | inactive
53 | Cc1noc(C)c1CSCC(=O)Nc1nc2ccc(Oc3ccccc3)cc2s1 | 8 (active)
54 | Cc1ccc(-c2noc(CSc3nnc(-c4ccccc4)n3C)n2)cc1 | inactive

Row | Structure (SMILES) | B-score
55 | COc1cccc(NC(=O)CCNS(=O)(=O)c2ccc3c(c2)oc(=O)n3C)c1 | inactive
56 | CC(=O)N1CCCc2cc(S(=O)(=O)N3CCCC(C(=O)N4CCN(c5cccc(Cl)c5)CC4)C3)ccc21 (stereo not given) | 8 (active)
57 | CCOC(=O)c1c(NC(=O)C(C)Sc2c[nH]c3ccccc23)sc2c1CCC2 (stereo not given) | 12 (active)
58 | Cc1cccc(N2CCN(C(=O)c3cnn4c(C(F)F)cc(-c5ccccc5)nc34)CC2)c1C | 7 (active)
59 | C=CCn1c(Cn2nnc3ccccc32)nnc1SCC(=O)N/N=C/c1cc(Br)cc(OC)c1O | inactive
60 | COc1ccc(S(=O)(=O)N2CCCC2CNC(=O)C(=O)NC2CC2)cc1 (stereo not given) | inactive
61 | COC(=O)c1c(NC(=O)COC(=O)[C@@H](NS(=O)(=O)c2ccccc2)C(C)C)sc2c1CCC2 | inactive
62 | COC(=O)c1ccc(NC(=O)c2cc(Cl)ccc2OC)cc1 | inactive
63 | COc1ccccc1NC(=O)c1ccc(N2CC3CC(C2)c2cccc(=O)n2C3)c(NC(=O)c2cccnc2)c1 (stereo not given) | inactive
64 | NC(=O)C1CCN(C(=O)c2cn(-c3ccccc3)nc2-c2cccnc2)CC1 | inactive
65 | COc1ccccc1N1CCN(c2ccc([N+](=O)[O-])nc2)CC1 | inactive
66 | CC(=O)Nc1ccc(S(=O)(=O)N(C)c2ccc(OCC(=O)OCC(=O)N3CCCCC3)cc2)cc1 | inactive
67 | Cc1ccccc1OCC(=O)Nc1ccc(N2CCN(C(=O)C(C)C)CC2)c(Cl)c1 | 6 (active)
68 | COc1ccc(C2C(C#N)=C(/N=C/N3CCOCC3)OC3=C2C(=O)CC(C)(C)C3)cc1OC (stereo not given) | inactive
69 | COc1ccc(S(=O)(=O)NCC(=O)NCc2cc(=O)n(C)c(=O)n2C)cc1F | inactive
70 | Cc1nc(N2CCOCC2)c2c(C)c(C(=O)Nc3ccc(C(F)(F)F)cc3)sc2n1 | inactive
71 | Cc1cc(O)ccc1NC1=CC(=O)CC(C)(C)C1 | inactive
72 | CCOC(=O)C1CCN(Cc2coc3ccc(Cl)cc3c2=O)CC1 | inactive
73 | COc1ccc(CC(=O)Nc2nc(-c3ccc(F)c(F)c3)cs2)cc1OC | 9 (active)
74 | CCOc1ccc(N/C(N)=N/c2nc(C)c(C)c(=O)[nH]2)cc1 | inactive
75 | COc1ccccc1N1CCN(C(=O)c2ccc(NC3=NC4CS(=O)(=O)CC4S3)cc2)CC1 (stereo not given) | inactive
76 | c1ccc2c(C[n+]3csc4ccccc43)cccc2c1 | inactive
77 | COc1ccc(NC(=O)C2=CC(c3ccc(OC)c(OC)c3)=NS(=O)(=O)N2C)cc1 | inactive
78 | Cc1nc(C(=O)N2CCCC(C(=O)c3ccc(Cl)cc3)C2)cs1 (stereo not given) | inactive
79 | COc1cccc(NC(C)=[N+](C)CCNS(=O)(=O)c2ccc(Cl)cc2)c1 | 6 (active)
80 | CC(Nc1ccccc1)c1cccnc1 (stereo not given) | inactive
81 | COc1cccc(C(=O)Nc2nnc(S(=O)(=O)N(C)c3ccccc3)s2)c1 | inactive

Row | Structure (SMILES) | B-score
82 | COc1ccc(CC(=O)OC(C)C(=O)Nc2ccc(S(N)(=O)=O)cc2)cc1 (stereo not given) | inactive
83 | Cc1ccccc1Cn1c2ccccc2c2cnn(CC(=O)NCc3ccco3)c(=O)c21 | inactive
84 | COc1ccc(C2=NOC(Cn3nc(C(=O)NCc4ccc5c(c4)OCO5)cc3-c3ccccc3)C2)cc1 (stereo not given) | inactive
85 | CCN1CCN(C(=O)CN(C)S(=O)(=O)c2ccc3ccccc3c2)CC1 | inactive
86 | CC(=O)N1c2ccc(S(=O)(=O)N3CCCC(C(=O)NCc4ccc(Cl)cc4)C3)cc2CC1C (stereo not given) | inactive
87 | CCCCc1ccc(NC(=O)NCc2cccnc2)cc1 | inactive
88 | CCOc1ccc(CN2CCCN(C)CC2)cc1 | inactive
89 | CC(C)(C)C(=O)N(Cc1ccccc1)c1ccccn1 | inactive
90 | CCn1c(SCC(=O)Nc2ccc(OC)c(OC)c2)nnc1-c1c[nH]c2ccccc12 | inactive
91 | COC(=O)c1nc(NC(=O)c2ccc(C(C)(C)C)cc2)n[nH]1 | inactive
92 | COC(=O)CNS(=O)(=O)c1ccc(OC)cc1 | inactive
93 | O=C(NCCc1ccccc1)c1ccc2c(c1)N(Cc1ccccc1)CCS2 | 10 (active)
94 | Cc1cc(C)cc(NC(=O)NC2CCCCCCC2)c1 | 7 (active)
95 | COc1ccc(/C=C2\SC(=O)N(CCC(=O)NCCCn3ccnc3)C2=O)cc1 | inactive
96 | CCOC(=O)CC1COCCN1C(=O)c1cc(COc2ccc(F)c(F)c2)on1 (stereo not given) | inactive
97 | CCNS(=O)(=O)c1ccc(NC(=O)Nc2cccc(C(F)(F)F)c2)cc1 | inactive
98 | O=S(=O)(c1ccccc1)N1CCc2ccccc21 | inactive
99 | CN(C)C(=O)c1ccc2c(c1)C1C3CCC(C3)C1C(c1ccccc1)N2 (stereo not given) | 6 (active)
100 | O=C(c1cc2sccc2n1Cc1ccc(F)cc1)N1CCc2ccccc21 | inactive
101 | COc1ccc(N2CCN(C(=O)c3ccc(N4CCCCS4(=O)=O)cc3)CC2)cc1 | inactive
102 | CC1CCC(NC(=O)C2c3ccccc3C(=O)N2Cc2ccc3c(c2)OCO3)CC1 (stereo not given) | inactive
103 | CC(=O)N(C1=C(Cl)C(=O)c2ccccc2C1=O)c1ccc(C(=O)O)cc1 | 17 (active)
104 | Cc1cccc(NC(=O)C2CCCN(C(=O)Nc3ccc(F)cc3)C2)c1C (stereo not given) | inactive
105 | FC(F)Oc1ccc(NC(=S)NCc2ccco2)cc1Cl | 7 (active)
